Screening data deposited in PubChem BioAssay by National Center for Advancing Translational Sciences (NCATS).
A selection: hits, their analogues and other compounds. The true share with any hit is near 19%.
IL-1B inflam inh: qHTS for Inhibitors of Inflammasome Signaling: IL-1-beta AlphaLISA Primary Screen. THP-1 LPS/ATP IL-1B secretion, AlphaLISA, 16 h; stronger effect = lower value. activity change, % at 57.5 µM. 360,000 compounds, 4.7% hits. AID 743279, 2014; in the data active = activity change below about -50%; inconclusive = mostly about -30% to -49%; note: % is set by controls: 0 for no effect and ±100 for the full control effect
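Secreted IL-1B measured by AlphaLISA bead assay after 16 h compound exposure of THP-1 cells; compounds (final up to 57.5 uM) added 1 h before LPS (250 ng/mL) and ATP (1.25 mM) stimulation; lower signal means less secretion.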
MCF10A rerep: A quantitative high throughput screen for small molecules that induce DNA re-replication in MCF 10a normal breast cells | 350,000 compounds, 2.9% hits | MCF 10A DNA re-replication, Hoechst nuclear intensity, 48 h | Potency, µM (top dose mostly 46.1 µM), for the others: at the highest dose activity, positive = re-replication, hits mostly activators | AID 624296, 2012; note: potency is the fitted concentration of half-maximal effect; % of control where 0% means no effect; nearly all actives have a fitted effect of over 50% in size
Chronic BCR inh: qHTS Assay to Find Inhibitors of Chronic Active B-Cell Receptor Signaling; Potency, µM (top dose mostly 46.1 µM), for the others: top-dose activity change, negative = inhibition, actives largely listed as inhibitors; ABC-DLBCL IkBa-CBG/CBR reporter, luminescence ratio, 4 h; AID 493014, 2011; 340,000 compounds, 0.05% hits; active = well fitted inhibition curve with a large enough effect in the signal ratio, with a control signal flat, not every such curve was filed as active; inconclusive = small, poorly fitted or top-dose-only effect, or effect the other way, or a change in a side signal; the % refers to the signal ratio;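 note: potency is the fitted concentration of half-maximal effect; plate controls were basal doxycycline-induced cells for no effect and cells given 10 µM MG132 for full effect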
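Concentration-response series (up to 46 uM) were applied to TMD8 dual-reporter cells for 4 h at 37C with doxycycline. Green/red ratio, after filter-overlap correction, defined %Activity; red signal alone was normalised to basal cells and zero luminescence.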
DT40 TDP1 no CPT: qHTS for Inhibitors of human tyrosyl-DNA phosphodiesterase 1 (TDP1): qHTS in cells in absence of CPT; 420,000 compounds, 15% hits; Potency, µM (titrated, usually from 46.2 µM), inactives show at the highest dose activity change, negative = growth inhibition, actives largely listed as inhibitors; DT40 Tdp1-/- hTDP1 cells, no CPT, ATP luminescence, 48 h; note: potency is the fitted concentration of half-maximal effect; % is set by controls: 0 for no effect and ±100 for the full control effect; nearly all actives have a fitted effect of over 55% in size
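Growth of hTDP1-complemented DT40 Tdp1-knockout cells is measured by ATP luminescence after at least 48 hr compound exposure at 37 °C, with DMSO substituting for the 20 nM CPT used in the parallel screen.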
SW480 rereplic: A quantitative high throughput screen for small molecules that induce DNA re-replication in SW480 colon adenocarcinoma cells | Potency, µM (series often up to 46.1 µM), for the others: at the top dose re-replication activation, most hits filed as activators | AID 624297, 2012 | SW480 DNA re-replication, Hoechst DNA content imaging, 48 h | 340,000 compounds, 1.8% hits; note: potency is the fitted concentration of half-maximal effect; % of control where 0% means no effect; nearly all actives have a fitted effect of over 55% in size
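Readout is total intensity of Hoechst-stained nuclei, excited at 405 nm and collected at 500-530 nm. Compound treatment lasted 48 hr at 37 C in 5% CO2 before staining.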
DT40 TDP1 CPT: qHTS for Inhibitors of human tyrosyl-DNA phosphodiesterase 1 (TDP1): qHTS in cells in presence of CPT; 420,000 compounds, 12% hits; chicken DT40 Tdp1-/-;hTDP1 cells + 20 nM CPT, ATP luminescence, 48 h; Potency, µM (doses to about 46.2 µM), for the others: at the highest dose activity change, negative = growth inhibition, usual class: inhibitors; note: potency is the fitted concentration of half-maximal effect; % is set by controls: 0 for no effect and ±100 for the full control effect; nearly all actives have a fitted effect of over 55% in size
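Cell growth measured by CellTiter-Glo luminescence after a minimum 48 h, 37 C compound exposure with 20 nM CPT in Tdp1-knockout DT40 cells stably expressing hTDP1, seeded 400/well; qHTS titration format.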
The depositor's hits bear a star; ? = inconclusive; . = no result shown; [ ] = remark or other dose. Unless noted, calls come from the whole dose curve; as a rule, active = well fitted curve in the direction sought with a large enough effect; inconclusive = small, poorly fitted or top-dose-only effect, or another doubt; inactive = no such curve, though single readings can be large; an effect the other way counts as inactive or inconclusive.

SMILES	IL-1B inflam inh	MCF10A rerep	Chronic BCR inh	DT40 TDP1 no CPT	SW480 rereplic	DT40 TDP1 CPT
COc1ccc(CCNc2nc(-c3ccc(F)cc3)c(CC(=O)O)s2)cc1OC	4.0	8.5%	?	25.9µM*	3.0%	14.6µM*
O=c1[nH]c(SCc2ccccc2Cl)nc2c1CCC2	10.4	18.1%	8.1%	29.1µM*	-3.5%	?
Cc1ccc2sc(N(CCCN(C)C)C(=O)c3ccc(S(=O)(=O)N4CCOCC4)cc3)nc2c1C	?	5.6%	7.3%	?	-2.8%	?
CO/N=C1\CN(c2nc3c(cc2F)c(=O)c(C(=O)O)cn3C2CC2)CC1CN (centres undefined)	.	13.9%	.	4.61µM*	-5.2%	4.61µM*
COCCNCc1cc(C)n(-c2cc(S(=O)(=O)N3CCOCC3)ccc2N2CCCC2)c1C	-25.2	10.6%	.	?	16.4%	?
O=C(NC1CCN(Cc2ccc(Cl)cc2)CC1)c1cn(-c2ccccc2)nc1-c1cccnc1	?	20.6µM*	?	?	5.6%	16.4µM*
Cc1nc(Nc2cccc(O)c2)c2c3c(sc2n1)CCC3	-12.4	-5.9%	?	20.6µM*	?	18.4µM*
COc1cc(NC(=O)CN2CCN(c3ccccc3O)CC2)c(C)cc1[N+](=O)[O-]	0.0	-4.5%	0.3%	?	.	11.6µM*
CCCCOC(=O)C[N+](C)(C)CCOC1CC2CCC1(C)C2(C)C (centres undefined)	?	0.6%	-21.8%	1.84µM*	0.6%	2.06µM*
CCc1nnc2c3ccccc3nc(Nc3ccccc3OC)n12	.	.	.	?	.	-11.7%
Cn1nnnc1Sc1ncnc2scc(-c3ccc4c(c3)OCO4)c12	.	23.1µM*	-12.3%	.	12.4%	.
O=C(COC(=O)c1ccc(F)cc1)Nc1cc(S(=O)(=O)N2CCOCC2)ccc1N1CCCC1	25.3	-2.6%	-4.6%	-24.4%	2.7%	?
Cc1cccc(Cn2c(CN3CCN(Cc4ccccc4)CC3)nc3c2c(=O)[nH]c(=O)n3C)c1	-6.0	6.1%	-22.1%	?	-0.3%	?
CCN(C(=O)c1oc2ccc(S(=O)(=O)N3CCCCCC3)cc2c1C)c1ccccc1	.	.	5.9%	14.6µM*	.	23.1µM*
Cc1cc2nn(-c3ccc(F)cc3)nc2cc1NC(=O)c1cccc2c(Cl)cccc12	.	.	.	?	.	2.91µM*
Cn1c(NC(=S)Nc2ccccc2)nc2ccccc21	-1.8	-0.5%	?	1.64µM*	0.0%	1.64µM*
CC1(C)C(=O)Nc2ccccc2N1C(=O)COC(=O)CNS(=O)(=O)c1ccc(Br)cc1Cl	5.5	-6.3%	.	-25.6%	1.8%	2.7%
CCC(=O)N1CCc2cc(S(=O)(=O)NC(CC(C)C)C(=O)Nc3cc(C)ccc3OC)ccc21 (centres undefined)	.	.	.	?	.	18.4µM*
O=C(N/C(=C/c1ccc(F)cc1)C(=O)N1CCOCC1)c1ccco1	-8.4	.	.	2.3%	.	1.0%
Cc1ccc2nc(N/C(=N/S(=O)(=O)c3cccs3)c3ccccc3Cl)sc2c1	28.5	23.0%	-2.3%	-1.5%	-3.2%	-16.7%
Cc1cc(C(=O)NCC(c2ccco2)N(C)C)ccc1[N+](=O)[O-] (centres undefined)	-7.6	4.5%	-0.7%	4.9%	3.0%	11.7%
Cc1cccc(NC(=O)c2ncn3c2C(=O)N[C@@H](C)C3)c1	-17.2	.	.	?	.	3.9%
CC(=O)Nc1c(C(=O)Nc2ccccc2F)oc2ccccc12	.	.	.	?	.	-16.2%
CCc1noc(C)c1C(=O)Nc1cc(S(=O)(=O)N2CCCCC2)ccc1N(C)C	-11.7	-1.0%	-0.3%	?	-4.7%	?
CCC1CN(C(=O)N2CCC(C(=O)NCCC3=CCCCC3)CC2)c2ccccc2O1 (centres undefined)	.	.	.	11.6µM*	.	16.4µM*
SMILES	IL-1B inflam inh	MCF10A rerep	Chronic BCR inh	DT40 TDP1 no CPT	SW480 rereplic	DT40 TDP1 CPT
Cc1cc(C)c2nc(N(CCCN(C)C)C(=O)c3ccc(S(=O)(=O)N4CC(C)OC(C)C4)cc3)sc2c1 (centres undefined)	-95.8*	9.3%	4.2%	20.6µM*	?	16.4µM*
O=C(Nc1cccc(F)c1)Nc1cccc(Cl)c1	-88.1*	7.0%	2.1%	?	?	?
O=C(NCc1cccs1)c1nn(-c2ccccc2F)nc1CO	.	.	.	-26.0%	.	-19.6%
CCC(C)NC(=O)CSc1nc2cc(S(=O)(=O)N3CCOCC3)ccc2n1CC (centres undefined)	-9.1	1.7%	?	9.3%	0.3%	5.3%
Cc1ccc(CN2CCN(CC(=O)NCc3ccccc3Cl)C2=O)cc1	.	.	.	-8.5%	.	0.8%
CN1C[C@@H]2[C@@H]3C(=O)N(C)C(=O)[C@@H]3[C@](Cc3ccccc3)(C1=O)N2C(=O)c1ccc(F)cc1	-13.4	-11.5%	.	-23.5%	-7.2%	-8.9%
CCOC(=O)C1CCCN(C(=O)c2cc(F)ccc2C)CC1 (centres undefined)	3.3	.	.	0.3%	.	9.7%
Cc1c(C(=O)NCc2ccccc2Cl)cccc1-n1cnc2cccnc21	.	.	.	23.1µM*	.	18.4µM*
O=C(CSc1nc2ccccc2c(=O)n1-c1ccccc1)c1c[nH]c2ccccc12	7.2	?	?	6.51µM*	4.5%	6.51µM*
Cc1ccc(C(=O)OCC(=O)N2C(C)CCCC2C)cc1S(=O)(=O)N1CCCCC1 (centres undefined)	16.2	-5.5%	1.8%	?	-13.9%	?
CCOC(=O)c1nn(-c2cccc(Cl)c2)c2nc(CC(C)C)c(C#N)c(=O)n12	6.6	23.1µM*	14.0%	?	-7.9%	?
Cc1nc(/C=C/c2ccccc2)[nH]c(=O)c1-c1ccccc1	-1.3	?	?	?	?	10.3µM*
CCSc1sccc1C1C(C#N)=C(N)N(c2cccnc2)C2=C1C(=O)CCC2 (centres undefined)	0.0	?	?	?	-2.5%	?
Cc1cc(F)ccc1-c1cc(C(=O)Nc2ccccc2)[nH]n1	-13.8	.	.	?	.	?
CCN1C(=O)C(=O)N(CC(=O)N2CCC(C)Sc3ccccc32)C1=O (centres undefined)	-2.3	22.7%	?	-1.6%	-12.5%	-12.8%
